This passage reports outcome and AC50 results from PubChem BioAssay (EPA / NIEHS).

What all share (conditions): mRNA level, 48 h; actives raise or lower the signal
Read-out in assay [1]: Cytochrome P450 7A1 (Homo sapiens) (UniProt P22680)
The assay is described as follows: LTEA_HepaRG_CYP7A1: Life Technologies and Expression Analysis (LTEA) Assay for Cytochrome P450 7A1 (CYP7A1) using HepaRG (AID 2283496). A digest of the protocol:
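Using 0.5% DMSO as vehicle and baseline, chemicals were tested in duplicate over an 8-point range from 100 uM on HepaRG cells for 48 h; qRT-PCR signals were normalised to ACTB, GAPDH and POLR2A.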

Read-out in assay [2]: Glutathione S-Transferase (GSTA2), GSTA2 (gene 2939)
The assay is described as follows: LTEA_HepaRG_GSTA2: Life Technologies and Expression Analysis (LTEA) Assay for Glutathione S-Transferase (GSTA2) using HepaRG (AID 2283497). A digest of the protocol:
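qRT-PCR readout of GSTA2 transcript, normalized to three housekeeping genes, fitted bidirectionally against 0.5% DMSO baseline. Differentiated HepaRG cells received compound for 48 h at 8 concentrations (top 100 uM, half-log steps).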

Read-out in assay [3]: growth arrest and DNA damage 45 (GADD45G), GADD45G (gene 10912)
The assay is described as follows: LTEA_HepaRG_GADD45G: Life Technologies and Expression Analysis (LTEA) Assay for growth arrest and DNA damage 45 (GADD45G) using HepaRG (AID 2283499). A digest of the protocol:
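Differentiated human HepaRG cells, 48 h post-plating, exposed 48 h in serum-free induction medium to 8 half-log concentrations (top 100 uM, 0.5% DMSO) in duplicate. GADD45G mRNA measured by Fluidigm TaqMan qRT-PCR, normalized to ACTB, GAPDH, POLR2A; bidirectional fit versus DMSO.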

Read-out in assay [4]: Glutamate-cysteine ligase regulatory (GCLM), GCLM (gene 2730)
Briefly: LTEA_HepaRG_GCLM: Life Technologies and Expression Analysis (LTEA) Assay for Glutamate-cysteine ligase regulatory (GCLM) using HepaRG (AID 2283500). A digest of the protocol: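 HepaRG, 48 h dosing, 100 uM top, half-log x8, 0.5% DMSO vehicle. Readout: GCLM mRNA by TaqMan qRT-PCR, housekeeping-normalized (ACTB/GAPDH/POLR2A). Curves fit bidirectionally vs DMSO baseline.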

Read-out in assay [5]: Heat shock 70 kDa protein 1 (HSPA1A), gene 3303
The assay is described as follows: LTEA_HepaRG_HSPA1A: Life Technologies and Expression Analysis (LTEA) Assay for Heat shock 70 kDa protein 1 (HSPA1A) using HepaRG (AID 2283502). In a few lines: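 HepaRG, 48 h exposure, 8-pt half-log CRC from 100 uM in 0.5% DMSO, duplicates. Readout: TaqMan qRT-PCR of HSPA1A mRNA, housekeeping-normalized (ACTB/GAPDH/POLR2A). Bidirectional fit vs 0.5% DMSO baseline.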

Read-out in assay [6]: Hypoxia-inducible factor 1-alpha (Homo sapiens) (UniProt Q16665)
Briefly: LTEA_HepaRG_HIF1A: Life Technologies and Expression Analysis (LTEA) Assay for Hypoxia-inducible factor 1 (HIF1A) Trancription factor using HepaRG (AID 2283503). A digest of the protocol: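 Gain- or loss-of-signal HIF1A mRNA changes are fitted against a DMSO baseline. HepaRG cultures receive eight concentrations, highest 100 uM, for 48 h in serum-free induction medium with 0.5% DMSO.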

Read-out in assay [7]: 3-Hydroxy-3-Methylglutaryl-CoA Synthase 2 (HMGCS2), HMGCS2 (gene 3158)
The assay is described as follows: LTEA_HepaRG_HMGCS2: Life Technologies and Expression Analysis (LTEA) Assay for 3-Hydroxy-3-Methylglutaryl-CoA Synthase 2 (HMGCS2) using HepaRG (AID 2283504). A digest of the protocol:
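Human HepaRG cells in serum-free induction medium were exposed in duplicate for 48 h to 8-point half-log series from 100 uM top in 0.5% DMSO. HMGCS2 mRNA measured by TaqMan qRT-PCR, normalised to ACTB, GAPDH, POLR2A; bidirectional fit versus DMSO.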

Read-out in assay [8]: HGF (gene 3082)
Briefly: LTEA_HepaRG_HGF: Life Technologies and Expression Analysis (LTEA) Assay for Hepatocyte Growth Facto (HGF) using HepaRG (AID 2283505). In a few lines:
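Differentiated HepaRG cells in serum-free induction medium exposed 48 h in duplicate, 8 half-log concentrations from 100 uM in 0.5% DMSO. HGF mRNA by qRT-PCR, normalised to ACTB, GAPDH, POLR2A; bidirectional fitting.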

Read-out in assay [9]: Insulin Like Growth Factor 1 (IGF1), IGF1 (gene 3479)
The assay is described as follows: LTEA_HepaRG_IGF1: Life Technologies and Expression Analysis (LTEA) Assay for Insulin Like Growth Factor 1 (IGF1) using HepaRG (AID 2283506). In a few lines:
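qRT-PCR readout of IGF1 mRNA, normalized to three housekeeping genes, after 48 h chemical exposure of HepaRG cells. Concentrations: 8-point half-log series, top 100 uM, 0.5% DMSO vehicle. Gain or loss fitted against DMSO baseline.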

Read-out in assay [10]: Intercellular Adhesion Molecule 1 (ICAM1), ICAM1 (gene 3383)
The assay is described as follows: LTEA_HepaRG_ICAM1: Life Technologies and Expression Analysis (LTEA) Assay for Intercellular Adhesion Molecule 1 (ICAM1) using HepaRG (AID 2283507). A digest of the protocol: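 Differentiated human HepaRG cells in serum-free induction medium exposed 48 h in duplicate to 8 half-log concentrations (top 100 uM, 0.5% DMSO). ICAM1 mRNA quantified by TaqMan qRT-PCR, normalized to ACTB, GAPDH and POLR2A; bidirectional fitting versus DMSO.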

Read-out in assay [11]: Insulin-like growth factor-binding protein 1 (IGFBP1), IGFBP1 (gene 3484)
The assay is described as follows: LTEA_HepaRG_IGFBP1: Life Technologies and Expression Analysis (LTEA) Assay for Insulin-like growth factor-binding protein 1 (IGFBP1) using HepaRG (AID 2283508). In a few lines:
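HepaRG cells, plated 48 h then switched to serum-free induction medium, exposed in duplicate for 48 h to 8-point half-log series from 100 uM in 0.5% DMSO. mRNA measured by qRT-PCR, normalized to ACTB/GAPDH/POLR2A; bidirectional fit versus DMSO.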

Read-out in assay [12]: Interleukin 6 (IL6), IL6 (gene 3569)
Briefly: LTEA_HepaRG_IL6: Life Technologies and Expression Analysis (LTEA) Assay for Interleukin 6 (IL6) using HepaRG (AID 2283509). A digest of the protocol: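 qRT-PCR read-out of IL6 transcript, normalized to three housekeeping genes, after 48 h chemical exposure of HepaRG cells; 8-point half-log series, top 100 uM, 0.5% DMSO vehicle. Bidirectional curve fitting against DMSO baseline.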

Read-out in assay [13]: Interleukin 6 Receptor (IL6R), IL6R (gene 3570)
The assay is described as follows: LTEA_HepaRG_IL6R: Life Technologies and Expression Analysis (LTEA) Assay for Interleukin 6 Receptor (IL6R) using HepaRG (AID 2283510). In a few lines:
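HepaRG, 48 h exposure, 8-pt half-log series, top 100 uM, 0.5% DMSO vehicle, duplicates. Read-out: TaqMan qRT-PCR of IL6R transcript, housekeeping-gene normalized. Gain or loss fitted relative to DMSO baseline.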

Read-out in assay [14]: Potassium channel subfamily K member 1 (KCNK1), KCNK1 (gene 3775)
The assay is described as follows: LTEA_HepaRG_KCNK1: Life Technologies and Expression Analysis (LTEA) Assay for Potassium channel subfamily K member 1 (KCNK1) using HepaRG (AID 2283511). In a few lines: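 HepaRG, 48 h exposure, 8-pt half-log series top 100 uM, 0.5% DMSO vehicle, duplicates. Readout: KCNK1 transcript by qRT-PCR (Fluidigm array), housekeeping-normalized; bidirectional curve fit relative to DMSO baseline.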

Read-out in assay [15]: Keratin 19 (KRT19), KRT19 (gene 3880)
Briefly: LTEA_HepaRG_KRT19: Life Technologies and Expression Analysis (LTEA) Assay for Keratin 19 (KRT19) using HepaRG (AID 2283512). In a few lines:
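Differentiated HepaRG cells in serum-free induction medium, exposed 48 h in duplicate to 8 half-log concentrations up to 100 uM in 0.5% DMSO. KRT19 mRNA by qRT-PCR, normalized to ACTB, GAPDH, POLR2A; bidirectional fit vs DMSO.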

Read-out in assay [16]: JUN Transcription Factor, JUN (gene 3725)
The assay is described as follows: LTEA_HepaRG_JUN: Life Technologies and Expression Analysis (LTEA) Assay for JUN Transcription Factor using HepaRG (AID 2283513). A digest of the protocol:
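HepaRG, 48 h exposure, 8-pt half-log series top 100 uM, 0.5% DMSO, duplicate. JUN mRNA by qRT-PCR (Fluidigm), housekeeping-normalized (ACTB/GAPDH/POLR2A); bidirectional curve fit vs DMSO baseline.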

Read-out in assay [17]: Lipase C (LIPC), LIPC (gene 3990)
Briefly: LTEA_HepaRG_LIPC: Life Technologies and Expression Analysis (LTEA) Assay for Lipase C (LIPC) using HepaRG (AID 2283514). A digest of the protocol:
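HepaRG, 48 h exposure, 8-pt half-log series from 100 uM in 0.5% DMSO, duplicates. Readout: LIPC mRNA by Fluidigm qRT-PCR, housekeeping-normalized (ACTB/GAPDH/POLR2A). Gain or loss fitted bidirectionally against DMSO baseline.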

Read-out in assay [18]: Lipoprotein lipase (LPL), LPL (gene 4023)
The assay is described as follows: LTEA_HepaRG_LPL: Life Technologies and Expression Analysis (LTEA) Assay for Lipoprotein lipase (LPL) using HepaRG (AID 2283515). In a few lines:
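HepaRG, 48 h exposure, 8-pt half-log dilutions from 100 uM, 0.5% DMSO vehicle, duplicates; qRT-PCR (Fluidigm array) of LPL mRNA vs housekeeping genes; bidirectional curve fit relative to DMSO baseline.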

Read-out in assay [19]: Glutathione S-transferase M3 (GSTM3), GSTM3 (gene 2947)
Briefly: LTEA_HepaRG_GSTM3: Life Technologies and Expression Analysis (LTEA) Assay for Glutathione S-transferase M3 (GSTM3) using HepaRG (AID 2283501). In a few lines: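 Differentiated human HepaRG cells were exposed in duplicate for 48 h in serum-free induction medium, 8 points from 100 uM top in half-log steps, 0.5% DMSO. GSTM3 mRNA was measured by TaqMan qRT-PCR, normalized to ACTB, GAPDH and POLR2A; bidirectional fit versus DMSO.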

The structures appear in SMILES notation. The source made the active and inactive calls. How the source made its calls: active means hit-call score of the fitted dose curve at least 0.9, where 1 is the maximum; inactive means score below 0.9.

Sequence of Hypoxia-inducible factor 1-alpha (Homo sapiens) (Q16665 whole entry, looked up): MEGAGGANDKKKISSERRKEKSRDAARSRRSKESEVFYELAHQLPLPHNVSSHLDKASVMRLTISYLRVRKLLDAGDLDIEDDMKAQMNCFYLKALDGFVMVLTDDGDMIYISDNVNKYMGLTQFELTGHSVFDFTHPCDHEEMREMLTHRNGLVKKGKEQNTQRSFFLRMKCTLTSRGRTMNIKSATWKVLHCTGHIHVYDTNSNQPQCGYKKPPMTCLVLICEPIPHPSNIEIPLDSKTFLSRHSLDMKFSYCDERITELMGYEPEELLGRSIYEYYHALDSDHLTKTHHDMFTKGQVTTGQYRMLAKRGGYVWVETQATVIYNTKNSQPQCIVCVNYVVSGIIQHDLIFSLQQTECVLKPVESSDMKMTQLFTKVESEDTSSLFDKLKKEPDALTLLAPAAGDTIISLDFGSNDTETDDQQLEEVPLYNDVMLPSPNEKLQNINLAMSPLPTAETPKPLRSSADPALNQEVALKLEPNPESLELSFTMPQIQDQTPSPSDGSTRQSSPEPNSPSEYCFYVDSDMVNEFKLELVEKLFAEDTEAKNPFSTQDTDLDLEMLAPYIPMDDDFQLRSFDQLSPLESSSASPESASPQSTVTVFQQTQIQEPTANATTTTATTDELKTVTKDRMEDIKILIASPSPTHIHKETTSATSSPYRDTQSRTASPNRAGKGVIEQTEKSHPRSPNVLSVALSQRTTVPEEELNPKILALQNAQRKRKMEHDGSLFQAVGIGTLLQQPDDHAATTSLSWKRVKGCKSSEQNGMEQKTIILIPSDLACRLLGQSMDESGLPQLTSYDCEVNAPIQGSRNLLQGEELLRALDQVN

For `CN(C)C(=O)Nc1cccc(C(F)(F)F)c1`, the call in assay [1], in assay [2], in [3], in assay [4], in [5] and in [6] was inactive. For the same molecule, the molecule was called inactive in assay [7], in [8], in assay [9], in assay [10], in [11] and in assay [12]. The outcome in assay [13], in [14], in assay [15], in assay [16] and in [18] was inactive. In assay [17], the AC50 (as a rule, the midpoint of the concentration-response curve, whichever way the signal moves) was 50 µM (active).
Take `CN(C)NC(=O)CCC(=O)O`: the outcome in assay [1], in assay [2], in assay [3], in assay [4], in assay [19] and in assay [5] was inactive. Besides, the call in assay [6], in assay [7], in assay [8], in [9], in [10] and in [11] was inactive. The outcome in assay [12], in assay [13], in assay [14], in assay [15], in assay [16] and in assay [18] was inactive.
In the case of `CNc1cnn(-c2cccc(C(F)(F)F)c2)c(=O)c1Cl`, the AC50 is 21.4 µM (active) in assay [1]; 30.1 µM (active) in assay [4]; 9.92 µM (active) in assay [7]; 36.9 µM (active) in assay [9]; 17.4 µM (active) in assay [11]; 50 µM (active) in [12]. Besides, the AC50 in [15] was 14.5 µM (active). Besides, the call in assay [2], in assay [3], in assay [5], in assay [6], in [8] and in [10] was inactive. For the same molecule, the outcome in assay [13], in assay [14], in assay [16], in [17] and in assay [18] was inactive.
Regarding `CCCSP(=O)(OCC)Oc1ccc(Br)cc1Cl` (configuration not stated), the molecule was called inactive in assay [1], in assay [2], in assay [3], in assay [4], in assay [19] and in [5]. The molecule was called inactive in assay [6], in assay [7], in [8], in [9], in assay [10] and in [11]. Moreover, the result in assay [12], in assay [13], in assay [14], in assay [15], in assay [16] and in assay [18] was inactive.
